Source: PubChem (National Center for Advancing Translational Sciences (NCATS))
Sampled rows, rich in hits. Any-hit rate of the full collection: about 6.6%.
SW480 rereplic = induces DNA re-replication in SW480 colon adenocarcinoma cells; SW480 DNA re-replication, Hoechst DNA content imaging, 48 h; Potency, µM (titrated, usually from 46.1 µM), inactives show at the top dose re-replication activation, usual class: activators; 340,000 tested, 1.8% active; note: % of control where 0% means no effect; nearly all actives have a fitted effect of over 55% in size
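Treated cells incubate 48 hr (37 C, 5% CO2), are stained 40 min with Hoechst, and nuclear fluorescence is enumerated; a rise in nuclei with high DNA signal marks re-replication.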
MCF10A rerep = DNA re-replication induction in MCF 10a cells; MCF 10A DNA re-replication, Hoechst nuclear intensity, 48 h; Potency, µM (series often up to 46.1 µM), inactives show at the highest dose activity, positive = re-replication, most hits filed as activators; 350,000 tested, 2.9% active; AID 624296; note: % of control where 0% means no effect; nearly all actives have a fitted effect of over 50% in size
RGS4 inh = inhibitors of human regulator of G protein signaling 4; P49798; Transcreener GDP fluorescence polarization, RGS4-accelerated GTP hydrolysis; Potency, µM (titrated, usually from 114 µM), inactives show top-dose activity change, negative = inhibition, actives largely listed as inhibitors; 390,000 tested, 0.039% active; AID 504845; note: % is set by controls: 0 for no effect and ±100 for the full control effect; nearly all actives have a fitted effect of over 75% in size
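MLSMR compounds (23 nl, pin-transferred) preincubated 10 min at room temperature with a 500nM (2x) first reagent, then RGS4 at 900nM (2x) plus Transcreener GDP mix added; fluorescence polarization (620/688 nm) read before and after 90 min at 30 °C.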
KB-V1 cytotox = kills drug-selected multidrug resistant KB-V1 cells; KB-V1 MDR cells viability, CellTiter-Glo, 72 h; Potency, µM (series often up to 46.1 µM), most hits filed as cytotoxic; 400,000 tested, 3.4% active; AID 1347076; note: % is set by controls: 0 for no effect and ±100 for the full control effect; nearly all actives have a fitted effect of over 60% in size
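qHTS viability screen in drug-selected KB-V1 MDR cells: 72 h compound treatment at 37 degrees C, ATP luminescence end point.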
TSG101-PTAP inh = blocks PTAP/TSG101 interaction to inhibit HIV-1 budding. Potency, µM (top dose mostly 115 µM), for inactives: at the highest dose activity change, negative = inhibition, hits mostly inhibitors. AID 493005. Q99816. 340,000 tested, under 10 active. Fluorescence polarization, FITC-PTAP peptide / Tsg101 binding; active = well fitted inhibition curve with a large enough effect in the main read-out, with a control signal flat, not every such curve was filed as active; inconclusive = small, poorly fitted or top-dose-only effect, or effect the other way, or a change in a side signal; inactive = no such curve, though single readings can be large or run the other way; note: % of control where 0% means no effect
Target sequence (Q99816 whole entry, looked up): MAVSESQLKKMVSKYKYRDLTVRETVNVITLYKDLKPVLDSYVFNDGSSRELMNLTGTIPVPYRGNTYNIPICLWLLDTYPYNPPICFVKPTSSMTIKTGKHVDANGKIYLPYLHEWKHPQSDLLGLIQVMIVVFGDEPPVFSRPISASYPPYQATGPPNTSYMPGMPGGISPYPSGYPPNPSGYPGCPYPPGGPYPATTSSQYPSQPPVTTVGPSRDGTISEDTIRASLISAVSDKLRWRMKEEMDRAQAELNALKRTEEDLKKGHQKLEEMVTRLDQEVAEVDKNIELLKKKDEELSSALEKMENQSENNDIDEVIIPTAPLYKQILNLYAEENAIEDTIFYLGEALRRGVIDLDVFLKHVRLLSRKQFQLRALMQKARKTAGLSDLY
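FP read-out: FITC-PTAP peptide, 50 nM final, binding Tsg101 binding domain, 10 uM final; 20 min, r.t.; 10 mM HEPES pH 7.5, 0.15 M NaCl, 0.01% Tween 20, 3 mM EDTA, 0.1 mM TCEP.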
KB-3-1 cytotox = kills parental KB-3-1 adenocarcinoma cells; KB-3-1 viability, CellTiter-Glo ATP luminescence, 72 h; Potency, µM (doses to about 46.1 µM), usual class: cytotoxic; 400,000 tested, 1.4% active; AID 1347075; note: % is set by controls: 0 for no effect and ±100 for the full control effect; nearly all actives have a fitted effect of over 60% in size
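Using CellTiter-Glo luminescence, growth of non-resistant KB-3-1 adenocarcinoma cells is assessed 72 h after pin-tool compound addition at 37 °C. Normalized responses across the concentration series yield fitted curves.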
The depositor's hits bear a star; i = inactive; u = inconclusive; x = no result shown; [ ] = remark or other dose. Unless noted, calls come from the whole dose curve; as a rule, active = well fitted curve in the direction sought with a large enough effect; inconclusive = small, poorly fitted or top-dose-only effect, or another doubt; inactive = no such curve, though single readings can be large; an effect the other way counts as inactive or inconclusive. Potency is the fitted concentration of half-maximal effect.

SMILES | SW480 rereplic | MCF10A rerep | RGS4 inh | KB-V1 cytotox | TSG101-PTAP inh | KB-3-1 cytotox
CCCN1CNc2c(c(=O)[nH]c(=S)n2CCc2cc(C)ccc2C)C1 | x | x | -10% | x | x | x
CCCCN(CCCC)S(=O)(=O)c1ccc(NC(=O)Cc2cccs2)cc1 | -2% | 24% | -24% | 5.2µM* | -3% | i
C/C(=N\NC(=S)Nc1ccc(F)cc1)c1ccc2c(c1)OCCO2 | u | 5.8µM* | 6% | 12µM* | 1% | u
COc1cc(CNC(=O)c2ccc3nc(Cc4ccccc4)oc3c2)cc(OC)c1OC | x | x | -19% | i | x | 26µM*
Cc1cc(/C=N/n2cnnc2)c(C)n1-c1ccccc1 | -3% | 8% | -3% | 5.8µM* | 1% | 3.3µM*
CC(NC(=O)c1nn(C)c(=O)c2ccccc12)c1ccccc1 (configuration not stated) | -7% | -1% | -7% | 21µM* | -1% | i
O=C(c1cccs1)N1CCc2c([nH]c3ccccc23)C1c1ccc(Cl)cc1 (configuration not stated) | u | u | -18% | 12µM* | 0% | 12µM*
CCOC(=O)c1cc(-c2ccc(OC)cc2)n(CCC(=O)Nc2ccccc2OC)c1C | x | x | -9% | i | x | i
COc1cc(CNC(=O)c2ccc3nc(CCc4ccccc4)oc3c2)cc(OC)c1OC | x | x | -10% | i | x | i
CC(C)c1ccc(NC(=O)Cn2cc(S(=O)(=O)Cc3ccccc3Cl)c3ccccc32)cc1 | x | x | 14% | u | x | i
CN1CCN(Nc2nn3c(=O)c4ccccc4nc3s2)CC1 | x | x | x | u | x | i
O=C(Nc1nnc(N2CCCC2)s1)Nc1cc(F)ccc1F | x | x | 24% | i | x | i
Cc1n[nH]c(C)c1N=Nc1ccc(Br)cc1 | -14% | u | 2% | u | -2% | 16µM*
CCC[n+]1c(/C=C/c2c(OC)cc(OC)cc2OC)ccc2ccccc21 | x | x | x | i | x | 1.3µM*
Cc1cccc(N2CCN(C(=O)c3ccncc3)CC2)c1C | 12µM* | u | 8% | 5.8µM* | -6% | 10µM*
CNC(=S)N(CCc1c(C)[nH]c2ccc(Cl)cc12)Cc1cc(OC)c(OC)c(OC)c1 | 26µM* | u | -31% | u | 0% | u
CCOC(=O)c1c(-c2ccc(C)o2)csc1NC(=S)NC(=O)c1ccccc1Br | u | u | u | 16µM* | x | u
CN(CC(=O)Nc1ccccc1Cl)C(=O)COC(=O)c1nc(Cl)c(Cl)c(Cl)c1Cl | u | 5.8µM* | -4% | i | -6% | u
O=C1C2C3CCCC3=C3CCCC3C2C(=O)N1c1ccccc1Cl (configuration not stated) | x | x | -3% | x | x | x
COc1ccc(C(=O)Nc2cc(C)c(O)c(-c3nc4ccccc4s3)c2)cc1OC | x | x | -10% | i | x | u
FC(F)(F)c1ccc(/C=N/n2c(C3CCCCC3)n[nH]c2=S)cc1 | -8% | 23µM* | -41% | i | -6% | i
C[N+]1(CCCCSc2ccc(O)cc2)CCCCC1 | 6% | 21% | -12% | i | -1% | 18µM*
CCC/C=C1/CCCOC(C(=O)NCCOC)(C(F)(F)F)C1 (configuration not stated) | x | x | 18% | x | x | x
NC(=O)c1ccccc1N=Cc1ccccn1 | -20% | 2% | 24% | i | -2% | i
CNC(=O)CC12CC3CC(CC(C3)C1)C2 | -6% | -1% | -16% | i | -2% | i
CC(C)(C)C(=O)Nc1cc2nn(-c3ccccc3)nc2cc1Cl | 7.3µM* | u | -31% | i | 2% | i
COc1ccc(CNC(=O)c2cc3c(=O)oc4ccc(C)cc4c3s2)c(OC)c1 | x | x | -11% | u | x | i
